Common to all, as to assay: NCI-60 one-dose screen, 48 h (100 = growth as untreated, 0 = no growth, -100 = all killed)
What all share (details): 10 µM unless noted

In test [1] the test system is NCI-H23 lung.
Test [2] has as its system NCI-H322M lung.
For test [3], the system named is HOP-62 NSCLC.
The subject of test [4] is NCI-H460 lung.
For test [5], the system named is HOP-92 NSCLC.
The test system of test [6] is NCI-H522 lung.
For test [7], the system named is A549/ATCC NSCLC.
Test [8] has as its system 786-0 renal.
For test [9], the system named is COLO 205 colon.
The subject of test [10] is DU-145 prostate.
In test [11] the test system is K-562 leukemia.
For test [12], the system named is MALME-3M melanoma.
In test [13] the test system is MDA-MB-231 breast.
Test [14] relates to RXF 393 renal.
For test [15], the system named is SF-268 CNS.
The test system of test [16] is SF-295 CNS.
In test [17] the test system is SF-539 CNS.
For test [18], the system named is UACC-257 melanoma.
Test [19] has as its system M14 melanoma.
Test [20] relates to HCT-15 colon.

Compounds without any hit were thinned out: in the full panel of roughly 83,000, 20% have a hit.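 Each cell line was grown in a 96-well plate and treated with one concentration of compound for 48 hours. Values below 10 were considered active.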 Unmarked numbers belong to inactive results. Active and inactive are the calls of the source.

As to `COc1ccc(/C=C/C(=O)c2c(C)nc3ccccc3c2/C=C/c2ccccc2)c(OC)c1`, the growth in [1] is 73.4%; in [2] it was 89.3%; in test [3], 108%; in test [4], 80.3%; in test [5] it was 66.8%; in [6], 70.5%. Also, the growth was 78.5% in [7]; 94.1% in test [8]; 94.7% in [9]; 90.4% in test [10]; 69.6% in [11]; 106% in test [12]. Further, the growth in [13] was 68.9%; in test [14], 89.6%; in test [15], 80.7%; in test [16], 90.9%; in test [17], 100%; in test [18] it was 104%. The results for the growth in test [19] and in test [20] were 97.3% and 72.2%, respectively.

As to `COc1ccc(OC)c(/C=C/C(=O)c2c(C)nc3ccccc3c2/C=C/c2ccccc2)c1`, the growth was 58.8% in [1]; 78.5% in [2]; 90.7% in test [3]; 28.6% in test [4]; 48.5% in test [5]; 23.7% in test [6]. For the same molecule, the growth was 55.8% in test [7]; 89.2% in [8]; 86.4% in [9]; 54.2% in test [10]; 17% in [11]; 103% in [12]. In addition, the growth is 51.9% in [13]; 69.6% in test [14]; 73.7% in [15]; 76% in [16]; 99.6% in [17]; 72% in test [18]. Besides, the growth in test [19] is 81.5%; in test [20], 37.6%.

`Cc1ccc2cccc(Oc3ccc(Nc4ncnc5onc(-c6ccccc6)c45)cc3)c2n1`: the growth in test [1] is 87.9%; in test [2], 88.2%; in [3], 90.4%; in test [4], 73.5%; in [5] it was 26.3%; in test [6], 72.2%. In addition, the growth was 80.6% in test [7]; 101% in test [8]; 59.1% in [9]; 94.4% in test [10]; 76.7% in test [11]; 84.1% in test [12]. The growth in test [13] is 72.2%; in test [14], 82.8%; in [15], 91.4%; in [16] it was 88.1%; in test [17], 79.8%; in [18] it was 89%. The growth in [19] was 84%; in test [20], 43.4%.

Turning to `Oc1c(C(Nc2ccccn2)c2cccc(Oc3ccccc3)c2)ccc2cccnc12` (stereo not given), the growth was -73.3% (active) in [1]; -94.4% (active) in [2]; -95.7% (active) in [3]; -86.3% (active) in test [4]; -86.9% (active) in test [5]; -84.7% (active) in [6]. The growth in test [7] was -81.8% (active); in [8] it was -81.4% (active); in test [9], -90.8% (active); in test [10] it was -96% (active); in [11], -64.1% (active); in [12], -74.8% (active). The growth in test [13] is -89.3% (active); in test [14], -92% (active); in [15] it was -86.7% (active); in [16] it was -86.9% (active); in test [17] it was -93.1% (active); in test [18] it was -77.1% (active). For the same molecule, the values for the growth in test [19] and in test [20] were -68.6% (active) and -57.6% (active), respectively.

Turning to `O=c1c(-c2nc3ccccc3[nH]2)cc2ccccc2n1Cc1cn(Cc2ccccc2Cl)nn1`, the growth is 56.9% in test [1]; 52.3% in [2]; 35.1% in [3]; 6.86% (active) in test [4]; 11.3% in test [5]; 45.1% in [6]. In addition, the growth was 15.4% in [7]; -20.2% (active) in test [8]; 54% in test [9]; 18.1% in [10]; 30.7% in test [11]; 5.45% (active) in [12]. The growth in test [13] is -21% (active); in [14], 13.1%; in [15], 45.2%; in test [16], 32.9%; in test [17] it was 4.13% (active); in test [18], 56.8%. The growth is 38.4% in [19] and 19.7% in test [20].

In the case of `NC1C(N)C(N)C1N` (stereo not given), the growth in [1] was 102%; in [2], 99.7%; in test [3], 104%; in test [4] it was 113%; in [5], 79.6%; in [6], 91.5%. For the same molecule, the growth in test [7] is 99.8%; in test [8], 105%; in test [9], 107%; in test [10] it was 134%; in test [11], 99.5%; in test [12], 114%. The growth in [13] is 94.2%; in test [14], 125%; in test [15], 109%; in test [16], 126%; in [17], 100%; in test [18], 101%. The values for the growth in test [19] and in test [20] were 101% and 109%, respectively.

On to `C=C(C)CCC(C)N1CCC(N2CCC(C(=O)NCCc3ccccc3)CC2)CC1` (stereo not given), for which the growth in test [1] was 62.4%; in [2], 81%; in test [3], 79%; in [4] it was 40.4%; in test [5], 71%; in test [6] it was 43.2%. Moreover, the growth in [7] was 43.4%; in test [8], 70.2%; in test [9], 25.4%; in test [10], 62.2%; in test [11] it was 17%; in test [12] it was 57.3%. Also, the growth in test [13] is 69.7%; in test [14] it was 47.5%; in [15] it was 57.8%; in [16], 79.5%; in [17] it was 69%; in test [18], 72.6%. Also, the results for the growth in test [19] and in [20] were 58% and 39.2%, respectively.

With `FC(F)(F)c1cccc(Nc2nc3ccccc3nc2Nc2cccc(C(F)(F)F)c2)c1`, the growth in [1] was 39.7%; in test [2], -28% (active); in test [3], 2.35% (active); in [4], -59.4% (active); in test [5], 6.66% (active); in test [6], -57.1% (active). Moreover, the growth is 3.08% (active) in test [7]; -75.3% (active) in [8]; -87.2% (active) in test [9]; -1.33% (active) in test [10]; -19.6% (active) in [11]; -81.6% (active) in [12]. Also, the growth was -56.3% (active) in [13]; -89.6% (active) in test [14]; -9.63% (active) in [15]; -78.9% (active) in [16]; -78.7% (active) in test [17]; -75.1% (active) in test [18]. In addition, the figures for the growth in [19] and in test [20] were -69.9% (active) and 2.32% (active), respectively.

(Values after PubChem BioAssay (NCI).)
